Shn3 inh set2 = inhibitors of Schnurri-3 3'UTR reporter in osteoblasts. Clone20 osteoblast Shn3 3'UTR firefly luciferase, 24 h. inhibition, % at 12.5 µM. hit rate 0.52% among 360,000;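 active = mean inhibition of at least 75% with every replicate also reaching 75%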
Jurkat NFkB inh = lowers PMA/ionomycin-induced NF-kB signal in Jurkat cells. PMA/ionomycin-induced NF-kB luciferase reporter, luminescence. inhibition, % at 4 µM. hit rate 0.53% among 330,000; in the data active = inhibition above about 50%
697 NFkB inh = lowers PMA/ionomycin-induced NF-kB signal in 697 B cells | AID 435022 | hit rate 0.33% among 330,000 | inhibition, % at 4 µM | 697 B-cell NF-kB luciferase reporter, 16 h; in the data active = inhibition above about 35%
Mdm2 MdmX PPI = inhibitors of human Mdm2/MdmX interaction; O15151+Q00987; SaOS-2 split-luciferase Mdm2/MdmX complementation, luminescence; inhibition, % at 8 µM; hit rate 3% among 330,000; AID 485346;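 active = inhibition of at least 50% at 8 µM in the primary screen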
Target sequence (O15151 whole entry, looked up): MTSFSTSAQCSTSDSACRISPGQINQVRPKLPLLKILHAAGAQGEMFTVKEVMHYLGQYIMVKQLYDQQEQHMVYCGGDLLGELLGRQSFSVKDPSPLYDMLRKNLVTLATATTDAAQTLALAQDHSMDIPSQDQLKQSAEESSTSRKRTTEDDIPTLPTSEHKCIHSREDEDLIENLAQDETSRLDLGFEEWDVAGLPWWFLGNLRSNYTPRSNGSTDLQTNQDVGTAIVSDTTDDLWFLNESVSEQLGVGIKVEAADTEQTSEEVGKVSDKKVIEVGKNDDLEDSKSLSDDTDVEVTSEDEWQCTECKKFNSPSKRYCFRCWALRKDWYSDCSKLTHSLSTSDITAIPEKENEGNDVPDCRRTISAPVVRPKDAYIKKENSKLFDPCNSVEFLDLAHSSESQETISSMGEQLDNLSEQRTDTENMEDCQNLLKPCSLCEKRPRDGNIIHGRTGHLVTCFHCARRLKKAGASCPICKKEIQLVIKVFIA
Target sequence (Q00987 whole entry, looked up): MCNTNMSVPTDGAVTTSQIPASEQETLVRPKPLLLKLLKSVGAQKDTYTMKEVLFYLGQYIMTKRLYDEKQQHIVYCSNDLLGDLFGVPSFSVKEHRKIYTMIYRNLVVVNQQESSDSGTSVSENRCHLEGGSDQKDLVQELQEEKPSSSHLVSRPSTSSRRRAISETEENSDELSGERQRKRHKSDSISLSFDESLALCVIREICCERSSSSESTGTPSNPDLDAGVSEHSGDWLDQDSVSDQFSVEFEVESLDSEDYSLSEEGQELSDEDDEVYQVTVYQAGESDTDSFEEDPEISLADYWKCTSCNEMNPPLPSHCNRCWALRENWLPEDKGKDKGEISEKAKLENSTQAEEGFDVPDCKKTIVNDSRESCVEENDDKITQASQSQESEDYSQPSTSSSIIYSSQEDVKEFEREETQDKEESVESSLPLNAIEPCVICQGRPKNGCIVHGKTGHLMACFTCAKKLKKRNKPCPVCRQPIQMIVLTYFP
Gli-Sufu block = blocks Gli-Sufu signaling in a luciferase reporter. Sufu-KO-LIGHT fibroblasts, Gli luciferase reporter luminescence. inhibition, % at 5 µM. hit rate 0.74% among 340,000. AID 588413;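 active = inhibition above about 55%, limit read from the data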
697 NFkB conf = inhibitors of the PMA/ionomycin-induced NF-kB reporter in 697 B cells, retest; shares compounds with 697 NFkB inh; 697 B-cell NF-kB luciferase, 16 h; inhibition, % at 4 µM; hit rate 35% among 2,000; AID 449746; in the data active = inhibition mostly above about 28%, no sharp cut-off; inactive = mostly below about 22%
Each line names hits and unclear results; the compound was inactive in the other large screens (follow-up assays come after a bar, where shown). A selection: hits, their analogues and other compounds. The true share with any hit is near 3.8%.

COc1cccc(Cn2nnc(C(=O)Nc3cc(Cl)ccc3OC)c2N)c1	697 NFkB inh 41 | 697 NFkB conf 38
CCOC1(C)OCC(=O)[C@]2(CCC3C4CCC5=CC(=O)C=CC5(C)C4C(=O)CC32C)O1 (some centres undefined)	none
Cc1oc(-c2ccc(-c3ccccc3)cc2)nc1CN1CCN(CC(=O)N(C)C)CC1	none | 697 NFkB conf inactive
CCCN1CCc2c(sc(NC(=O)c3ccc(S(=O)(=O)N4CCN(C(=O)OCC)CC4)cc3)c2C(N)=O)C1	none
CCCn1c(N)c(C(=O)CSc2nnc(C3CC3)n2Cc2ccccc2)c(=O)n(C)c1=O	none
Cc1ccc(-c2noc(-c3cccs3)n2)cc1	none | 697 NFkB conf inactive
O=C(Nc1ccc2c(c1)OCO2)c1cnn2c(C(F)(F)F)cc(-c3ccco3)nc12	none
O=C(NCc1ccccc1)c1ccc(C(=O)N(C2CCCCC2)C2CCCCC2)cc1	697 NFkB inh 35 | 697 NFkB conf inactive
COc1cccc(C(C(=O)NCc2ccccc2)N(C(=O)c2csnn2)C2CC2)c1 (centres undefined)	none
COc1ccc(CCNC(=O)Cn2c(=O)n(-c3cc(F)ccc3F)c(=O)c3sccc32)cc1OC	697 NFkB inh 43 | 697 NFkB conf inactive
CCOC(=O)C1=CN(Cc2cccc(F)c2)S(=O)(=O)N(CC)C1c1ccccc1 (centres undefined)	none (no result: Jurkat NFkB inh)
O=C(O)c1ccccc1N/N=C\c1ccnc2ccccc12	none | 697 NFkB conf inactive
CCCC(=O)N1c2ccccc2C(N(C(C)=O)c2ccccc2)CC1C (centres undefined)	none
COc1ccc(OC)c(NC(=O)c2[nH]c(C)c(C(C)=O)c2C)c1	697 NFkB inh 36 | 697 NFkB conf 33
COc1cc(C(O)c2nc(-c3ccccc3)cs2)ccc1F (centres undefined)	none (no result: Jurkat NFkB inh, 697 NFkB inh, Mdm2 MdmX PPI, Gli-Sufu block)
Nc1cc(Cl)nc(N/N=C/c2ccc([N+](=O)[O-])cc2)n1	697 NFkB inh 41 | 697 NFkB conf inactive
N#CC1(C#N)CC(C=O)=C(N)C1(C#N)CC(=O)C12CC3CC(CC(C3)C1)C2 (centres undefined)	none
Cc1ccc(C(c2nc3ccccc3[nH]2)n2c(-c3ccccc3)nc3ccccc32)cc1 (centres undefined)	none (no result: Jurkat NFkB inh, 697 NFkB inh, Mdm2 MdmX PPI, Gli-Sufu block)
COc1ccc(C(=O)Nc2nc(-c3cccs3)c(NC(C)=O)s2)cc1	none
COc1ccc(C2=NOC(C(=O)NCc3ccco3)C2)cc1 (centres undefined)	none
COc1cc(=O)n(C)c2cc(N(C)C)ccc12	697 NFkB inh 36 | 697 NFkB conf inactive
Cc1cccc(OCC(=O)Nc2nnc(S(=O)(=O)N3CCCCCC3)s2)c1	none
CN(CC(=O)N1CCN(Cc2ccccc2)CC1)S(=O)(=O)c1cccc2nsnc12	none
Cc1ccc(C(=O)Nc2ccc3ccccc3c2)cc1	none | 697 NFkB conf inactive
c1cncc(-c2nc3ccccc3[nH]2)c1	none
c1ccc(-c2ccc(-c3nc(-c4ccncc4)no3)cc2)cc1	none | 697 NFkB conf inactive
CCCCCN(C(=O)CCC(=O)OCc1cccc(Br)c1)c1c(N)n(CCCC)c(=O)[nH]c1=O	697 NFkB inh 35 | 697 NFkB conf inactive
CC(=O)c1c(C)[nH]c(C(=O)Nc2nc(-c3ccc(Cl)cc3)cs2)c1C	none
NC(=O)c1cc(S(=O)(=O)N2CCN(c3ccc([N+](=O)[O-])cc3)CC2)cs1	none
COc1ccc(N2CCN(C(=O)c3ccccc3N(C)S(=O)(=O)c3ccc(C)cc3)CC2)cc1	none
CCc1ccc(-c2nc(-c3ccncc3)no2)cc1	none | 697 NFkB conf inactive
C/C(=N\NC(=O)C1COc2ccccc2O1)c1ccc(C)o1 (centres undefined)	none
Cc1ccccc1N1CC(=O)Nc2c(oc3nc(-c4ccccc4)cc(C)c23)C1=O	697 NFkB inh 38 | 697 NFkB conf inactive
Cc1ccc2c(c1)c(N=NC(N)=S)c(O)n2Cc1ccccc1	none
CCN(CC(=O)Nc1c(F)cccc1F)C(=O)C1(c2ccccc2)CC1	697 NFkB inh 50 | 697 NFkB conf 19
C[C@@H]1CN([C@@H](C)CO)S(=O)(=O)c2ccc(Br)cc2O[C@H]1CN(C)Cc1ccc(-c2ccccc2)cc1	none (no result: Jurkat NFkB inh, 697 NFkB inh, Mdm2 MdmX PPI, Gli-Sufu block)
O=C(CSc1cccc[n+]1[O-])Nc1c(Br)cc([N+](=O)[O-])cc1Br	none
Cc1cccc(-n2c(O)c(C=Nc3ccccc3-c3n[nH]c(=S)[nH]c3=O)c3ccccc3c2=O)n1	697 NFkB inh 38 | 697 NFkB conf inactive
Cc1csc(NC(=O)/C=C/c2ccc3c(c2)OCO3)n1	697 NFkB inh 70 | 697 NFkB conf 64
Cc1ccc(C)c(Nc2nn3c(=O)c4ccc(C(=O)NCc5cccnc5)cc4nc3s2)c1	697 NFkB inh 43 | 697 NFkB conf inactive
CC(NC(=O)C1CCC(CNc2c(N3CCCCC3)c(=O)c2=O)CC1)c1ccccc1 (centres undefined)	697 NFkB inh 36 | 697 NFkB conf inactive
O=C(OCC(O)CO)c1ccccc1Nc1ccnc2cc(Cl)ccc12 (centres undefined)	697 NFkB inh 41 | 697 NFkB conf inactive
CC(C)(C)Sc1ccc([N+](=O)[O-])cc1C(=O)Nc1ccncc1	none
COCCN1C[C@@H](CO)O[C@@H](n2cnc3c(N4CCCC4)ncnc32)C1	none (no result: Jurkat NFkB inh, 697 NFkB inh, Mdm2 MdmX PPI, Gli-Sufu block)
O=c1cc(Nc2ccc3c(c2)OCCO3)[nH]c(=O)n1-c1ccc(Cl)cc1	697 NFkB inh 38 | 697 NFkB conf inactive
N#CC1=C(N)Oc2cc(Nc3ccccc3)ccc2C1c1ccncc1 (centres undefined)	697 NFkB inh 37 | 697 NFkB conf 41
Cc1ccc(S(=O)(=O)N2CCN(C(=O)CN3C(=O)c4ccc([N+](=O)[O-])cc4C3=O)CC2)c(C)c1	none
Cc1ccsc1/C=C1\CCc2ccccc2C1=O	none | 697 NFkB conf inactive
COc1ccc(O)c(/C=N/Nc2nc3ccccc3[nH]2)c1	none
COc1cc(SC)ccc1C(=O)NC(C)C	none
CCC(=O)Nc1cc2nn(-c3ccc(OC)cc3)nc2cc1C	none | 697 NFkB conf inactive
Cn1cc(SCC(=O)NCc2ccc(F)cc2)c2ccccc21	697 NFkB inh 40 | 697 NFkB conf inactive
Cc1ccc(N2C(=O)c3ccccc3NC2c2ccccc2O)cc1 (centres undefined)	none | 697 NFkB conf inactive
CCOC(=O)c1ccc2nc(NC(=O)c3ccco3)sc2c1	none | 697 NFkB conf inactive
Nc1nc(=O)n(C2CC(O)C(CO)O2)cc1Cl (centres undefined)	none (no result: Jurkat NFkB inh, 697 NFkB inh, Mdm2 MdmX PPI, Gli-Sufu block)
COc1ccc(NC(=O)c2nnn(Cc3cccc(F)c3)c2N)c(OC)c1	697 NFkB inh 35 | 697 NFkB conf 39
COc1ccccc1N(C)S(=O)(=O)c1ccc(C)c(C(=O)NCc2ccccn2)c1	none
Cc1cc(Nc2ccccc2N2CCOCC2)n2ncnc2n1	697 NFkB inh 35 | 697 NFkB conf inactive
Cc1nc(-c2ccc(Cl)cc2)sc1C1(C)CC(c2cccc(F)c2)=NO1 (centres undefined)	none
CC[C@]1(c2ccccc2)C(=O)N(C(=O)OC)N1C(=O)OC	none
CCOc1ccccc1CNC(=O)c1cc2occc2n1C	none
Cc1ccc(/C=C/c2onc(C)c2S(=O)(=O)N2CCC(C(=O)N3CCCCC3)CC2)cc1	none
CCOC(=O)c1sc(N(Cc2ccccc2)C(=O)COC(=O)c2ccccc2O)nc1C	none
Cc1cccc([C@H]2[C@@H]3C=CCC[C@@H]3C(=O)N2Cc2ccccc2)c1	none (no result: Jurkat NFkB inh)
CN(C)/C=N/c1[nH]ncc1C#N	none
